# Measured values published in ChEMBL document CHEMBL1961873, “Compounds: GSK PKIS; Assays: Nanosyn kinase panel” (2012).
# What was measured:
# [1] = target: Sphingosine kinase 1 (Homo sapiens) (UniProt Q9NYA1); settings: at 1 µM;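 note: mean SPHK1 inhibition value reported from the GSK PKIS kinase panel screen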
# [2] = target: T1, Sphingosine kinase 2 (Homo sapiens) (UniProt Q9NRA0); settings: at 0.1 µM
# T1 sequence (whole entry): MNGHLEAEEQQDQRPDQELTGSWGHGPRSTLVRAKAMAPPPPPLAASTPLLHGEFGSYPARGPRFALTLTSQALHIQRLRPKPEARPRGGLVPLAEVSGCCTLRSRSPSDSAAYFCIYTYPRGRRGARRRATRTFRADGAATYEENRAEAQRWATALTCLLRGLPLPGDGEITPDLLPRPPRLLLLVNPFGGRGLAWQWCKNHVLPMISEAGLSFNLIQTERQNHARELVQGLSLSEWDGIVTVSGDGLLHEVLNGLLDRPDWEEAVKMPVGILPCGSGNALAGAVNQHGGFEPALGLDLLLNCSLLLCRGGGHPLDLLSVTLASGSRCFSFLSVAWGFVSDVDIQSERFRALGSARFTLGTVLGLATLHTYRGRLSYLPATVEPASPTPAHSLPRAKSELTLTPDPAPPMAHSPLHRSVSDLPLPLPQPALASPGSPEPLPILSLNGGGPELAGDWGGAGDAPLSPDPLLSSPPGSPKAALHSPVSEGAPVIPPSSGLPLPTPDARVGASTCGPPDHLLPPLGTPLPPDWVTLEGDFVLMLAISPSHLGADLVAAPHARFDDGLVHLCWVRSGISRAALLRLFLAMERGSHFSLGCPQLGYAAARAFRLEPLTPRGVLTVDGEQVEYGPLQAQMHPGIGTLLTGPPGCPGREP
# [3] = target: T1, Sphingosine kinase 2 (Homo sapiens); settings: at 1 µM
# [4] = target: Casein kinase II subunit alpha (Homo sapiens) (UniProt P68400); settings: at 0.1 µM
# Sequence of Casein kinase II subunit alpha (Homo sapiens) (P68400 whole entry, looked up): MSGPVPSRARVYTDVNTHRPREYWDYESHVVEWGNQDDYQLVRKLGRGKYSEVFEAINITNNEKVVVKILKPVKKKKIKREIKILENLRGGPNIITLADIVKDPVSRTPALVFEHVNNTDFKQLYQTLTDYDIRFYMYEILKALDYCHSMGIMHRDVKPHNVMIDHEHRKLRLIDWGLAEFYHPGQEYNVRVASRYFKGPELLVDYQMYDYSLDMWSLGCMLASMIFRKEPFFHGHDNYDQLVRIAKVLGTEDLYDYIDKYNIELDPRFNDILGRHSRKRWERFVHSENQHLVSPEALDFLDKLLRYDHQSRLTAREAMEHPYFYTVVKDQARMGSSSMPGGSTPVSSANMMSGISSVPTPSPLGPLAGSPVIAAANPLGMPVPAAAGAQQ
# [5] = target: Casein kinase II subunit alpha (Homo sapiens) (UniProt P68400); settings: at 1 µM
# [6] = target: T2, Inhibitor of nuclear factor kappa-B kinase subunit alpha (Homo sapiens) (UniProt O15111); settings: at 0.1 µM
# T2 sequence (whole entry): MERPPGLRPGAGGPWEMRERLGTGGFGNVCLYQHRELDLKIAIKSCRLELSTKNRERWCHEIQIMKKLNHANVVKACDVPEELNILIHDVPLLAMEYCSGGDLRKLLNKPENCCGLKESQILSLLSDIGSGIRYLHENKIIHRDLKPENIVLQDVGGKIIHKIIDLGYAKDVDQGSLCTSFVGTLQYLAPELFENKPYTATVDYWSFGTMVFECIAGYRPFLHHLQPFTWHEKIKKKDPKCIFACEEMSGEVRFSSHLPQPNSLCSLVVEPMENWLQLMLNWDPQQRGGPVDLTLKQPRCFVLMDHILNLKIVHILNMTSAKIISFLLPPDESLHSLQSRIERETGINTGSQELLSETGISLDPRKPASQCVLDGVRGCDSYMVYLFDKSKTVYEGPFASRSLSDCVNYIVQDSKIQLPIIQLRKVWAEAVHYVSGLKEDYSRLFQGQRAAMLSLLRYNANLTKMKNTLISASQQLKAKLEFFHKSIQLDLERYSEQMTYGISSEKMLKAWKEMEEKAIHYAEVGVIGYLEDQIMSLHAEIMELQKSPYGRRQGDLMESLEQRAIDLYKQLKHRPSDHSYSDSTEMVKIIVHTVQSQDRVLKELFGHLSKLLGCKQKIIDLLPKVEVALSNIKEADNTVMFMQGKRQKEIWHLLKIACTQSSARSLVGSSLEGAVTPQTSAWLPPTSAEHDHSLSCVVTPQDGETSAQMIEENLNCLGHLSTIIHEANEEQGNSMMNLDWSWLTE
# [7] = target: T2, Inhibitor of nuclear factor kappa-B kinase subunit alpha (Homo sapiens); settings: at 1 µM
# [8] = target: T3, Inhibitor of nuclear factor kappa-B kinase subunit beta (Homo sapiens) (UniProt O14920); settings: at 0.1 µM
# T3 sequence (whole entry): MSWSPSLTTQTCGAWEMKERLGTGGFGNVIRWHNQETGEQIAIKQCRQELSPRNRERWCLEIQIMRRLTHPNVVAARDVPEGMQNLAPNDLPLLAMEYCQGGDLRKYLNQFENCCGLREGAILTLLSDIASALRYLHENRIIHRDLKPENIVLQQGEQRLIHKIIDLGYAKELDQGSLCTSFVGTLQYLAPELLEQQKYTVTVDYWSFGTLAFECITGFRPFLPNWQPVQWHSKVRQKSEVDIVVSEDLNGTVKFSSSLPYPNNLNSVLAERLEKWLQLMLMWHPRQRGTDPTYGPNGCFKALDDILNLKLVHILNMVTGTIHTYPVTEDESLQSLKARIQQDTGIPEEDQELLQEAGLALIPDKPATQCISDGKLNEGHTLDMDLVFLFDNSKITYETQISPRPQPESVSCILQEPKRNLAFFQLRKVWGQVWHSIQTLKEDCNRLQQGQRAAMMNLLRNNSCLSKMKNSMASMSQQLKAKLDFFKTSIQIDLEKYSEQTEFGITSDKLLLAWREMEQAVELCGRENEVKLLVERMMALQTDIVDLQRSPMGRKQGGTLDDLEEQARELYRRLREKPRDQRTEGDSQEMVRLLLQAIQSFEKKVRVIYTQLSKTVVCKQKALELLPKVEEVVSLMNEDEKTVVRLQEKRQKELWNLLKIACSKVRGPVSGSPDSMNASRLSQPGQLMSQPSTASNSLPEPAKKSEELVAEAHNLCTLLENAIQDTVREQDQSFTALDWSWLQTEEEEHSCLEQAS
# [9] = target: T3, Inhibitor of nuclear factor kappa-B kinase subunit beta (Homo sapiens); settings: at 1 µM
# [10] = target: T4, Inhibitor of nuclear factor kappa-B kinase subunit epsilon (Homo sapiens) (UniProt Q14164); settings: at 0.1 µM
# T4 sequence (whole entry): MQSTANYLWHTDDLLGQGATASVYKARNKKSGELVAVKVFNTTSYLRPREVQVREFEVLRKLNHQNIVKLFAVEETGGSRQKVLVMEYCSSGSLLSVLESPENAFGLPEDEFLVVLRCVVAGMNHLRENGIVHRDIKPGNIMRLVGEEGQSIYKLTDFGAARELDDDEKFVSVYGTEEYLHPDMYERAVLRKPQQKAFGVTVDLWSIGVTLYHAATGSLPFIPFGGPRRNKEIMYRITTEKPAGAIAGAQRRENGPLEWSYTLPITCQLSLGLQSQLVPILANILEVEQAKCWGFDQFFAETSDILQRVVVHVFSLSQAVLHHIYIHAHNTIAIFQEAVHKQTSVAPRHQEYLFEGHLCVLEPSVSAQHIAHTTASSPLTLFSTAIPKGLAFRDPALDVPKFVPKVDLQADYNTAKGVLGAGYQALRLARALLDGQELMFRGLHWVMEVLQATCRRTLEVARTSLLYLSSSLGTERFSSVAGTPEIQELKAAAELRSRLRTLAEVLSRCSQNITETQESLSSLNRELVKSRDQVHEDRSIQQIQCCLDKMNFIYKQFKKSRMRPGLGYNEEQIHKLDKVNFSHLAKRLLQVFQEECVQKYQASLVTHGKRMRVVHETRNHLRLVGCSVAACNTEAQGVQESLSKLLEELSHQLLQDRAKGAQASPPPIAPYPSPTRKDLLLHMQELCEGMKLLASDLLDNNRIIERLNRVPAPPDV
# [11] = target: T4, Inhibitor of nuclear factor kappa-B kinase subunit epsilon (Homo sapiens); settings: at 1 µM
# [12] = target: T5, Serine/threonine-protein kinase Nek1 (Homo sapiens) (UniProt Q96PY6); settings: at 0.1 µM
# T5 sequence (whole entry): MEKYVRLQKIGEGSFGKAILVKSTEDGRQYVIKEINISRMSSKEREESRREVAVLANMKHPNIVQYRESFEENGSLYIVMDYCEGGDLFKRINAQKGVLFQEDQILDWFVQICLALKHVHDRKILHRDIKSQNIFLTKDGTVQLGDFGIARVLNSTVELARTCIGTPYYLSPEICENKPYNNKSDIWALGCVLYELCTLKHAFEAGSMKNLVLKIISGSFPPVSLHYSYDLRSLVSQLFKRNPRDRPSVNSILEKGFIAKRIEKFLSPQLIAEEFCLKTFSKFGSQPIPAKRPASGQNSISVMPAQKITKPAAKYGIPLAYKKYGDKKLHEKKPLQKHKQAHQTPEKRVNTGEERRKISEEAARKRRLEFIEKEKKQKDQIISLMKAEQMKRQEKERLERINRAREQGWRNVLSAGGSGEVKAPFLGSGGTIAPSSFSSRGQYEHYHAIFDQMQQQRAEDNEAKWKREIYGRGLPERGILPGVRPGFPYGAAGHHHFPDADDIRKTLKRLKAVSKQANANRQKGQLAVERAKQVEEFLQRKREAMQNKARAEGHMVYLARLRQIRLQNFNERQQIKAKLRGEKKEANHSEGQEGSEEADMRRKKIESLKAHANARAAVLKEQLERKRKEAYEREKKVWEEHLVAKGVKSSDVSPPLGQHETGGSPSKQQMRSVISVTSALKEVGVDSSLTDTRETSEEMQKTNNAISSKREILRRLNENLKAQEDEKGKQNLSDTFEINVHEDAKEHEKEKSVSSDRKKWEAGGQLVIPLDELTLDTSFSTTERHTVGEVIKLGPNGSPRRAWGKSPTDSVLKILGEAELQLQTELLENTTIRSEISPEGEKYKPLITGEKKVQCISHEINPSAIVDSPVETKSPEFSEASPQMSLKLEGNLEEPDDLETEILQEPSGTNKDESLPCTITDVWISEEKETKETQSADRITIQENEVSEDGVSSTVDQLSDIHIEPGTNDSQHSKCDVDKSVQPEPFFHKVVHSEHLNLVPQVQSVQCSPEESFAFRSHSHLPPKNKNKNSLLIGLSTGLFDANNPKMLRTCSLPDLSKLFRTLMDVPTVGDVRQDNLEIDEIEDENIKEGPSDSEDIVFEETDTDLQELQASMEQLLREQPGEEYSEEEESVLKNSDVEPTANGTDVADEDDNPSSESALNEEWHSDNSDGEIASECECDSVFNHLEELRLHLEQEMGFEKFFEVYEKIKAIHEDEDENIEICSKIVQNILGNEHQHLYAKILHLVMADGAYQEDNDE
# [13] = target: T5, Serine/threonine-protein kinase Nek1 (Homo sapiens); settings: at 1 µM
# [14] = target: T6, Serine/threonine-protein kinase Nek2 (Homo sapiens) (UniProt P51955); settings: at 0.1 µM
# T6 sequence (whole entry): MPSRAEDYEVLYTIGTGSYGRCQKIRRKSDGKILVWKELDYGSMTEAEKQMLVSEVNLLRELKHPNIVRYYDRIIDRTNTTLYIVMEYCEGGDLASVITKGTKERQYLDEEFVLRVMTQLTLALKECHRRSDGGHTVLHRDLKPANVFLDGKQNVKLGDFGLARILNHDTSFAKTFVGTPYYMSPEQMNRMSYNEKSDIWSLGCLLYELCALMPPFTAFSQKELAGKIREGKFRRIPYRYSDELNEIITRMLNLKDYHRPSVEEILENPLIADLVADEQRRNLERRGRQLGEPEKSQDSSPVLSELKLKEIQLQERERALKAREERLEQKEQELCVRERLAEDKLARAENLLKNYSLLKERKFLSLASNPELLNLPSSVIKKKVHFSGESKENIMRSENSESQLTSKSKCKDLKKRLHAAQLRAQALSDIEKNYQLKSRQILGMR
# [15] = target: T6, Serine/threonine-protein kinase Nek2 (Homo sapiens); settings: at 1 µM
# [16] = target: Serine/threonine-protein kinase Nek6 (Homo sapiens) (UniProt Q9HC98); settings: at 0.1 µM
# Sequence of Serine/threonine-protein kinase Nek6 (Homo sapiens) (Q9HC98 whole entry): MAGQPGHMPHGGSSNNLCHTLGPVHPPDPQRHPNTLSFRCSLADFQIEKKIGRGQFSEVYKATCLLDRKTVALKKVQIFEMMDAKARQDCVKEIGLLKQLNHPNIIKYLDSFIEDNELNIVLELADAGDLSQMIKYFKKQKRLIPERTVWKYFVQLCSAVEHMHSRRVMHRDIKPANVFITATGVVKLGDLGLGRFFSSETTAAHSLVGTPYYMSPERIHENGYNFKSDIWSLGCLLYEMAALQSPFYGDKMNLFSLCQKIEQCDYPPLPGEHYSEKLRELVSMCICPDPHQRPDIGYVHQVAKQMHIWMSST
# [17] = target: Serine/threonine-protein kinase Nek6 (Homo sapiens) (UniProt Q9HC98); settings: at 1 µM
# [18] = target: Serine/threonine-protein kinase Nek7 (Homo sapiens) (UniProt Q8TDX7); settings: at 0.1 µM
# Sequence of Serine/threonine-protein kinase Nek7 (Homo sapiens) (Q8TDX7 whole entry, looked up): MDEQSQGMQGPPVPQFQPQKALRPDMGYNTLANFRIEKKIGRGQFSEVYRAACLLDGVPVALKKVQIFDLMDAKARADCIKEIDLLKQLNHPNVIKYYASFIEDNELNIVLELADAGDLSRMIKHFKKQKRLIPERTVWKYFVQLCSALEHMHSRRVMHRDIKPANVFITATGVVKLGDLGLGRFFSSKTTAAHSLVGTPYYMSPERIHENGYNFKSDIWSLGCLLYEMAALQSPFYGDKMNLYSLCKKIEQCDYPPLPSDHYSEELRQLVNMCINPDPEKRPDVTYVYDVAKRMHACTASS
# [19] = target: Serine/threonine-protein kinase Nek7 (Homo sapiens) (UniProt Q8TDX7); settings: at 1 µM
# [20] = target: T7, Serine/threonine-protein kinase Nek9 (Homo sapiens) (UniProt Q8TD19); settings: at 0.1 µM;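 note: reported value is the mean percent inhibition of NEK9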
# T7 sequence (whole entry): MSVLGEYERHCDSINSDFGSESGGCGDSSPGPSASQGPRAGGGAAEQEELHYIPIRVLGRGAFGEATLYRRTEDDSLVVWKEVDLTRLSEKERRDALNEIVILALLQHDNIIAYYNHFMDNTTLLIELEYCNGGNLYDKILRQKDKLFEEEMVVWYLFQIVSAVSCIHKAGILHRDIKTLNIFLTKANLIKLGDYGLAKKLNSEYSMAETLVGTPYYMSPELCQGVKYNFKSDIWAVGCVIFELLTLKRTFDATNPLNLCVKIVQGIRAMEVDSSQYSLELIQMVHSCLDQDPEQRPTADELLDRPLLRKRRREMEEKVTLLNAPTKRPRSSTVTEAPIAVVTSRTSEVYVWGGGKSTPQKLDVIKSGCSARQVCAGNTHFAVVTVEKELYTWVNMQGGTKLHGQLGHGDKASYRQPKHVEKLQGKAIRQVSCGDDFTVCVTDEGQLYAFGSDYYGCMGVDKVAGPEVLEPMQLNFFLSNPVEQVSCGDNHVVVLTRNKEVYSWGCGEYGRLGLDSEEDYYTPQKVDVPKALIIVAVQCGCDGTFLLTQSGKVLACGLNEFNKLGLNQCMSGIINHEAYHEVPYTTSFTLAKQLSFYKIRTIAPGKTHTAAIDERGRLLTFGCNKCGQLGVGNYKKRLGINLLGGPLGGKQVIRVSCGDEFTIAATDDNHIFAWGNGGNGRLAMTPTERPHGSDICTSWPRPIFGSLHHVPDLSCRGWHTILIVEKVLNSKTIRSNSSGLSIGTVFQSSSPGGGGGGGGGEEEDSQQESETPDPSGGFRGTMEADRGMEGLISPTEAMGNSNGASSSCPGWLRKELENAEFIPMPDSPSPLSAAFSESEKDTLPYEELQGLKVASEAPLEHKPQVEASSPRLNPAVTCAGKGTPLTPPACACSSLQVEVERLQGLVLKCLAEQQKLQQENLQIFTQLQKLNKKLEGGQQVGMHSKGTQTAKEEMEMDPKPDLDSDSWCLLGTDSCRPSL
# Sequence of Sphingosine kinase 1 (Homo sapiens) (Q9NYA1 whole entry): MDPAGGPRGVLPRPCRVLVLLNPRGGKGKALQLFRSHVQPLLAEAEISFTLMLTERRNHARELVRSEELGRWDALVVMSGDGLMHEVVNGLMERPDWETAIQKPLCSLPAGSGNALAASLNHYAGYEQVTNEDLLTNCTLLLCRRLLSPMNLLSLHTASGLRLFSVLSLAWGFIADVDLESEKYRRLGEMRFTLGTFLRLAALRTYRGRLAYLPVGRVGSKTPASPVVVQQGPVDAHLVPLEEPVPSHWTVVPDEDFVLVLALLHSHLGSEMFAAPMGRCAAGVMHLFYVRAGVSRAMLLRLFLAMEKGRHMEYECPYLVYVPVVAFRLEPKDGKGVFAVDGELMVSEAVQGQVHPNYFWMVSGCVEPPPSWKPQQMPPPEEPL
compound,measurement,setting,value
CC(C)c1ccc(-c2cc(-c3c[nH]nc3-c3ccccn3)ccn2)cc1,inhibition,[1],-1.66%
same,inhibition,[2],-0.31%
same,inhibition,[3],-1.09%
same,inhibition,[4],0.16%
same,inhibition,[5],0.83%
same,inhibition,[6],7.45%
same,inhibition,[7],-4.49%
same,inhibition,[8],1.97%
same,inhibition,[9],-0.35%
same,inhibition,[10],1.33%
same,inhibition,[11],1.35%
same,inhibition,[12],0.4%
same,inhibition,[13],0.95%
same,inhibition,[14],1.77%
same,inhibition,[15],1.63%
same,inhibition,[16],1.08%
same,inhibition,[17],-0.92%
same,inhibition,[18],2.44%
same,inhibition,[19],0.94%
same,inhibition,[20],3.68%
